# Results published in PubChem BioAssay.
# Values without a mark were called inactive. The list shows a part of the results. Activity calls are given as the source filed them.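 The calls were made as follows, unless noted: active = mean inhibition across replicates above the hit cutoff set by the earlier primary screen (cut at about 15% in these data); inactive = the rest.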
# Experiments:
# [1] = target: Oxysterols receptor LXR-beta (Homo sapiens) (UniProt P55055); assay: nonspecific reporter activation via LXR – cell-based, luminescence, HEK293, H. contortus campaign, counter-screen for hcDAF-12 agonist project, confirmation (AID 743027;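 active = mean percent activation of the reporter above a cutoff set as the average over tested compounds plus their standard deviation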); conditions: HEK293 Gal4-LXR tk-luc reporter, 24 h, at 6.8 µM, hits give high values, normalized: DMSO 0%, positive control 100%
# Oxysterols receptor LXR-beta (Homo sapiens), sequence (P55055 whole entry, looked up, the tested form may be a part): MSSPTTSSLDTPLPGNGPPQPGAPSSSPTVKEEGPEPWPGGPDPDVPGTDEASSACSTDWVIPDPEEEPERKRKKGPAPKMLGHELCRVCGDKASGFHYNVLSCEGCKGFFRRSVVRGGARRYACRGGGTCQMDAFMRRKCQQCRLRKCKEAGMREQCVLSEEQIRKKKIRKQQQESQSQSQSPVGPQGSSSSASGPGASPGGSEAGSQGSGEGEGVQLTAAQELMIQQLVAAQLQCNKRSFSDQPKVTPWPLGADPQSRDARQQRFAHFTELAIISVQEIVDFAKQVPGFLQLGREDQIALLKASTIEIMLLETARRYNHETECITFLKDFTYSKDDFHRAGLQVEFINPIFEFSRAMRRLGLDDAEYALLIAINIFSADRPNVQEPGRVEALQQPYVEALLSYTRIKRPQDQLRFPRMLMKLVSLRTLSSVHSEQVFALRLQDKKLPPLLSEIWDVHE
# [2] = test system: Nuclear hormone receptor DAF-12 (Haemonchus contortus); assay: hcDAF-12 luciferase reporter activation, retest – cell-based, luminescence, HEK293, lit1-tk-luc, triplicate, confirmation (AID 743032;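 active = mean activation across triplicate tests above the threshold derived from the earlier primary screen, cut at about 5.5% in these data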;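 also: 0% = DMSO only wells and 100% = 3 µM Δ7-dafachronic acid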); conditions: HEK293 hcDAF-12 lit1-tk-luc reporter, at 6.8 µM, hits give high values, % of Δ7-dafachronic acid response
# [3] = test system: DAF-12 nuclear receptor (Heterodera glycines), GAL4-LBD fusion; assay: hgDAF-12 GAL4 fusion reporter activation, retest – cell-based, luminescence, HEK293, GAL4-LBD fusion, confirmation (AID 743050;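 active = mean activation over triplicate wells above the hit cutoff derived from the earlier primary screen, cut at about 11% in these data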;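 also: 0% = DMSO low control and 100% = 2 mM sodium butyrate high control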); conditions: HEK293 GAL4-hgDAF12 luciferase reporter, agonist mode; at 6.8 µM; hits give high values; percent of butyrate response
# [4] = target: Oxysterols receptor LXR-beta (Homo sapiens) (UniProt P55055); assay: nonspecific reporter activation via LXR – cell-based, luminescence, HEK293, H. glycines campaign, counter-screen for hgDAF-12 agonist project, confirmation (AID 743051;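 active = mean activation of the triplicate above a set limit carried over from the primary screen, none filed active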); conditions: HEK293 Gal4-LXR luciferase reporter, 24 h; at 6.8 µM; hits give high values
# [5] = target: Protein-arginine deiminase type-4 (Homo sapiens) (UniProt Q9UM07); assay: protein arginine deiminase 4 blockade, retest – biochemical, fluorescence polarization, confirmation (AID 488796); conditions: recombinant PAD4, RCA probe fluorescence polarization; at 6.36 µM; hits give high values;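 also: inhibitors block active-site labeling by the probe so polarization falls; 0% = PAD4 with probe and DMSO and 100% = probe without PAD4 enzyme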
# Protein-arginine deiminase type-4 (Homo sapiens), sequence (Q9UM07 whole entry, looked up): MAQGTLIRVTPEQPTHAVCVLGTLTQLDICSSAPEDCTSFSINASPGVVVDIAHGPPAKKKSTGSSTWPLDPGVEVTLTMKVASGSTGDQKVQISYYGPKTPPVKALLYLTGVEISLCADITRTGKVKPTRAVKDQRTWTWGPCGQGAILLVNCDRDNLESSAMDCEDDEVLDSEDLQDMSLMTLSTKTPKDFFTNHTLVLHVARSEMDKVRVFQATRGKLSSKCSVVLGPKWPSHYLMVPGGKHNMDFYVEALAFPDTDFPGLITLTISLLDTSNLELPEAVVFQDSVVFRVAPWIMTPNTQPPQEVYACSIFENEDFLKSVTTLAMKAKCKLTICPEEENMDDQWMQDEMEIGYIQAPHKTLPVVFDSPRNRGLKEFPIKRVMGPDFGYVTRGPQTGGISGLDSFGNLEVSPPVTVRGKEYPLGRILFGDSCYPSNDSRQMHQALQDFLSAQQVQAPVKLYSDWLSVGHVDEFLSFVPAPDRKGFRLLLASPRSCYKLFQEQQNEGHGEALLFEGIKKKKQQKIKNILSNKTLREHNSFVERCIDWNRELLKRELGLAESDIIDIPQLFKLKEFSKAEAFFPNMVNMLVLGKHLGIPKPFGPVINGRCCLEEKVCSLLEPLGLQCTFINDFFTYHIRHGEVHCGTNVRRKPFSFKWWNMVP
# [6] = target: Platelet-activating factor acetylhydrolase (Homo sapiens) (UniProt Q13093); assay: inhibition of plasma PAF acetylhydrolase – biochemical, fluorescence polarization, human, confirmation (AID 463230;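 active = mean inhibition of the triplicate above the hit cutoff set for the earlier primary screen, cut at about 25% in these data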;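 also: 0% = enzyme with DMSO and 100% = wells lacking pPAFAH enzyme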); conditions: recombinant pPAFAH, FP-Rh probe fluorescence polarization; at 3.39 µM; hits give high values
# Platelet-activating factor acetylhydrolase (Homo sapiens), sequence (Q13093 whole entry, looked up): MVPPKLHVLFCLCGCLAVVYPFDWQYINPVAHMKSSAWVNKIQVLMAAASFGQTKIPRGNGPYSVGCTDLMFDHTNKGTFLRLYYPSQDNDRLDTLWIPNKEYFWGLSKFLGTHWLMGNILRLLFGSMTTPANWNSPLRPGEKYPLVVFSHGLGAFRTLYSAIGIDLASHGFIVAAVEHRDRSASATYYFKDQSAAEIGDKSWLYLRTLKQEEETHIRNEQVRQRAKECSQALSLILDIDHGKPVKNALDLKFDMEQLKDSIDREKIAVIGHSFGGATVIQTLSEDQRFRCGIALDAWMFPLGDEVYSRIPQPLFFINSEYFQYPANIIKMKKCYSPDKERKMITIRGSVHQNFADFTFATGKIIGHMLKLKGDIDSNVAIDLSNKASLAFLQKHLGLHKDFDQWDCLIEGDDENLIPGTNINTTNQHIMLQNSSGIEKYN
# [7] = test system: transactivating tegument protein VP16 (Human herpesvirus 1); assay: compounds suppressing VP16-driven luciferase signal – cell-based, luminescence, single concentration, counter-screen for SRC2 inhibitor project (AID 652007; in the data active = inhibition above about 36%); conditions: cell-based VP16 transactivation luciferase reporter, at 8.9 µM, hits give high values
# [8] = target: Nuclear receptor coactivator 2 (Homo sapiens) (UniProt Q15596); assay: inhibition of GAL4-SRC2 driven luciferase expression – cell-based, luminescence, HEK293, triplicate, confirmation (AID 652008;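 active = mean inhibition above 46.5%, the solvent-only control mean plus 3 SD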;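 also: 0% = DMSO-treated cells and 100% = Gossypol at 36 µM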); conditions: HEK293 GAL4-SRC2 luciferase reporter, at 8.9 µM, hits give high values
# Nuclear receptor coactivator 2 (Homo sapiens), sequence (Q15596 whole entry, looked up, the tested form may be a part): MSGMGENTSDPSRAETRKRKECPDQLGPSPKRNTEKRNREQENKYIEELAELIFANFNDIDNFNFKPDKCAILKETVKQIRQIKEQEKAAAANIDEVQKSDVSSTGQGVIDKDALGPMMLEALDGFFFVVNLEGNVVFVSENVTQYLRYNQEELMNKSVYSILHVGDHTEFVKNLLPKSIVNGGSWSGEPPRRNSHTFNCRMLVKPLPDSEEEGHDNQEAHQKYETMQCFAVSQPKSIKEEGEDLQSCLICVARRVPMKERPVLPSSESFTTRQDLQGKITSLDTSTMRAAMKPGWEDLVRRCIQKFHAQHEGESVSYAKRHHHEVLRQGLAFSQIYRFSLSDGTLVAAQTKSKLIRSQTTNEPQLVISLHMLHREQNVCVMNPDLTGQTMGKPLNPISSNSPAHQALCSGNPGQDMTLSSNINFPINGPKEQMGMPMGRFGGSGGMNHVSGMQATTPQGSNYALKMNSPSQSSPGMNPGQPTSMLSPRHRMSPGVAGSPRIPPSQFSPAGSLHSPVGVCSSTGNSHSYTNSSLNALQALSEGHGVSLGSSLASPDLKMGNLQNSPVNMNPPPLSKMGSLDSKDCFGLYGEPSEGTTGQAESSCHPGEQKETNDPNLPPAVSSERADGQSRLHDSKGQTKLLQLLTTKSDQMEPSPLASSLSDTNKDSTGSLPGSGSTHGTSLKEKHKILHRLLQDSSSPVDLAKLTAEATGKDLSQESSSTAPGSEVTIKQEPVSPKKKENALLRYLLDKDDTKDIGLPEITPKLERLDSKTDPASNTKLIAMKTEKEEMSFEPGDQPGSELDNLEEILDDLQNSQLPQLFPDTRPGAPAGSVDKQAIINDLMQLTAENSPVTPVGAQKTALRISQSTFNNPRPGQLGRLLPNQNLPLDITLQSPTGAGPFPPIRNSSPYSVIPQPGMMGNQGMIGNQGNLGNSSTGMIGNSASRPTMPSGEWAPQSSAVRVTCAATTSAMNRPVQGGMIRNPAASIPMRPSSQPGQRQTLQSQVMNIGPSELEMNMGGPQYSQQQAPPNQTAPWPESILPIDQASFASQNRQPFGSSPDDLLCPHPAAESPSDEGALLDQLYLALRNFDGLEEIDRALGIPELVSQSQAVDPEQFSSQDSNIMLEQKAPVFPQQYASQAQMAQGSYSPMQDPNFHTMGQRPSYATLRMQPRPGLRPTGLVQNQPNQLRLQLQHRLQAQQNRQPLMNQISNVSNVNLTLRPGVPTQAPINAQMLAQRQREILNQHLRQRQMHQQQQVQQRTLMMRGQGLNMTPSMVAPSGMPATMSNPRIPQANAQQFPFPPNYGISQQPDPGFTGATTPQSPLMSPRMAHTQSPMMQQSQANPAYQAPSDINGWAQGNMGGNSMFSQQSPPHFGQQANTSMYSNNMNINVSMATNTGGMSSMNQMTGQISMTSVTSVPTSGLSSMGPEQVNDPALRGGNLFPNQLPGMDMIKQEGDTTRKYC
# [9] = BSA probe fluorescence interference – biochemical, TAMRA-labeled BSA, counter-screen for TCR-CD3 interaction inhibitor project (AID 652035; in the data active = inhibition above about 23%;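 also: 0% = buffer low control and 100% = reference high control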); conditions: TAMRA-labeled BSA probe fluorescence counterscreen; at 9.4 µM; hits give high values
# [10] = test system: T-cell receptor (TCR)-CD3 interaction, human; assay: blockers of TCR binding to CD3 – biochemical, fluorescence, TAMRA-labeled TCR probe, confirmation (AID 652036; in the data active = inhibition above about 19%); conditions: TAMRA-labeled TCR probe fluorescence binding assay; at 9.4 µM; hits give high values
# [11] = target: (Lyso)-N-acylphosphatidylethanolamine lipase (Mus musculus) (UniProt Q8VD66); assay: mouse ABHD4 hydrolase blockers, triplicate – biochemical, fluorescence polarization, confirmation (AID 720658;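 active = mean inhibition across replicates above the hit cutoff set in the primary screen, cut at about 30% in these data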;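 also: 0% = wild-type ABHD4 with DMSO and 100% = catalytically dead S159A mutant with DMSO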); conditions: purified mABHD4, FP-Rh probe fluorescence polarization; at 8.92 µM; hits give high values
# (Lyso)-N-acylphosphatidylethanolamine lipase (Mus musculus), sequence (Q8VD66 whole entry, looked up): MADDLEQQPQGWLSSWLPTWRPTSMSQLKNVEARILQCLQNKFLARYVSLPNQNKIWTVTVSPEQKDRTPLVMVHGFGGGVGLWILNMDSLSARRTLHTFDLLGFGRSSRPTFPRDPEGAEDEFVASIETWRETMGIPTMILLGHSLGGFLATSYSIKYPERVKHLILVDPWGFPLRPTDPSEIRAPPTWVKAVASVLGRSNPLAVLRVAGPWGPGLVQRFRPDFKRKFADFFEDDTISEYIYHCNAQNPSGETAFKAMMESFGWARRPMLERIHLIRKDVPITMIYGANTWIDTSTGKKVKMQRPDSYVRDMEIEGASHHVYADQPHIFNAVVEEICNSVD
# [12] = StAR promoter reporter inhibitors, counter-screen for LRH-1 inverse agonist project, cell-based, luminescence, high throughput (AID 651611; in the data active = inhibition above about 28%); conditions: StAR promoter luciferase reporter counterscreen, at 3.6 µM, hits give high values
# [13] = target: Nuclear receptor subfamily 5 group A member 2 (Homo sapiens) (UniProt O00482); assay: NR5A2 activity suppression in reporter cells – cell-based, luminescence, confirmation (AID 651613; in the data active = inhibition above about 42%;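 also: HEK293T cells co-transfected with LRH-1 and StAR promoter luciferase reporter; 0% = vehicle wells and 100% = parental cells lacking receptor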); conditions: cell-based LRH-1 luciferase reporter, inverse agonism; at 3.6 µM; hits give high values
# Nuclear receptor subfamily 5 group A member 2 (Homo sapiens), sequence (O00482 whole entry, looked up): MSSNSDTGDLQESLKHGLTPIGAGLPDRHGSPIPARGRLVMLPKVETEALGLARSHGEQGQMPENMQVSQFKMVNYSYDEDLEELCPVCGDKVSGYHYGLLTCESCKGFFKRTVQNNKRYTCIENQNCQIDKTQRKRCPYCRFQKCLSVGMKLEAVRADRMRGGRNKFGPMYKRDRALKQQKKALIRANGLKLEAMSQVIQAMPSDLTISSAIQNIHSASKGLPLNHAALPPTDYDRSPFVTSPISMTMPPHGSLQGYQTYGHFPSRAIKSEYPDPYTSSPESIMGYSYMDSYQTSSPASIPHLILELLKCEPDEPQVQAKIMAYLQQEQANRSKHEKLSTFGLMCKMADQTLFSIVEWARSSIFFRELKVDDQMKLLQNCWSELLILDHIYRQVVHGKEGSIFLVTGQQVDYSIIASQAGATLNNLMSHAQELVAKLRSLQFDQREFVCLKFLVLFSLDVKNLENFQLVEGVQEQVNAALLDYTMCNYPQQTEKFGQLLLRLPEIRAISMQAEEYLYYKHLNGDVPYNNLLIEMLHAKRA
# [14] = target: Steroidogenic factor 1 (Homo sapiens) (UniProt Q13285); assay: inverse agonism at SF1 nuclear receptor – cell-based, luminescence, high throughput, counter-screen for LRH-1 inverse agonist project (AID 651614; in the data active = inhibition above about 44%;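 also: cells cotransfected with StAR promoter reporter and SF1 expression vector; 0% = vehicle on cells with receptor and 100% = vehicle on cells lacking receptor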); conditions: cell-based SF1 luciferase reporter, at 3.6 µM, hits give high values
# Steroidogenic factor 1 (Homo sapiens), sequence (Q13285 whole entry, looked up, the tested form may be a part): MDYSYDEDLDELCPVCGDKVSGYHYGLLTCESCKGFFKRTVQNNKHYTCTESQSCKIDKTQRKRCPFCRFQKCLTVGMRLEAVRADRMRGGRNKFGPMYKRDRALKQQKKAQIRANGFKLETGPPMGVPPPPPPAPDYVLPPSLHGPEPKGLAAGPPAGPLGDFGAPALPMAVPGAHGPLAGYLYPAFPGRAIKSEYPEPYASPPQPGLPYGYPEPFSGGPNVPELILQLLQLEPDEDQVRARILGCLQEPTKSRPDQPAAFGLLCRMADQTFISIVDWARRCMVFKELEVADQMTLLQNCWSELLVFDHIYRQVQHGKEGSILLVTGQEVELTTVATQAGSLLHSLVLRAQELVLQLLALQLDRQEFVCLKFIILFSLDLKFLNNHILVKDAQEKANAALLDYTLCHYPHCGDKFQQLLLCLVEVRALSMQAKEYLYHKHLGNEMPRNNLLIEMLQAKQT
# [15] = compounds suppressing VP16-driven luciferase signal – cell-based, luminescence, high throughput, counter-screen for LRH-1 inverse agonist project (AID 651615; in the data active = inhibition above about 33%); conditions: Gal4-VP16 luciferase reporter cells, at 3.6 µM, hits give high values
# [16] = target: Receptor-interacting serine/threonine-protein kinase 2 (Homo sapiens) (UniProt O43353); assay: inhibitors of RIPK2 association with NOD2 – fluorescence, CHO cells, BLA complementation, triplicate, confirmation (AID 624370;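 active = mean inhibition across replicates above a set limit taken from the earlier primary screen, cut at about 21% in these data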;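 also: 0% = DMSO-only wells and the high end = clavulanate BLA-blocked wells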); conditions: CCF4 FRET, at 4.98 µM, hits give high values
# Receptor-interacting serine/threonine-protein kinase 2 (Homo sapiens), sequence (O43353 whole entry, looked up): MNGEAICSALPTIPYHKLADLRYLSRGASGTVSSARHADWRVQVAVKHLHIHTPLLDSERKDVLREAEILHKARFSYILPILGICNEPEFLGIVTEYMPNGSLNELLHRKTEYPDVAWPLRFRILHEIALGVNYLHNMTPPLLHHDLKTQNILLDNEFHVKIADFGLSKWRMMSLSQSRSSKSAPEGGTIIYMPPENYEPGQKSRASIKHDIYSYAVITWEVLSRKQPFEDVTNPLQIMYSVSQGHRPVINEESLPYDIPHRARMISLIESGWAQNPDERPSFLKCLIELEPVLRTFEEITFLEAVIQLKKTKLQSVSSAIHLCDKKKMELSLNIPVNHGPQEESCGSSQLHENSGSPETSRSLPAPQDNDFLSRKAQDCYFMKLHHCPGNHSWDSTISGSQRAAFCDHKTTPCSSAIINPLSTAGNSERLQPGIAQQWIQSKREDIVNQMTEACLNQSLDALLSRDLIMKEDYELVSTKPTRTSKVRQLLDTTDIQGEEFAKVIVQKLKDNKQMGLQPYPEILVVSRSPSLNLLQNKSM
# [17] = BLA reporter readout interference – cell-based, CHO-K1 CMV-bla, CCF4 FRET, fluorescence, artefact control for NOD2-RIPK2 interaction inhibitor project, confirmation (AID 624371;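 active = mean inhibition above the low-control mean inhibition plus three low-control SD, cut at about 11% in these data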;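 also: 0% = DMSO only wells and 100% = clavulanate high control wells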); conditions: CCF4 FRET ratio, counterscreen, at 4.98 µM, hits give high values
# [18] = target: Serine protease HTRA1 (Homo sapiens) (UniProt Q92743); assay: confirming inhibition of human HTRA1 – biochemical, fluorescence polarization, confirmation (AID 540248;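 active = mean inhibition over three repeats above a set limit taken from the earlier primary screen, cut at about 37% in these data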;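 also: 0% = HTRA1 with DMSO and 100% = wells lacking HTRA1; inhibitors block probe binding so polarization drops and inhibition rises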); conditions: recombinant HTRA1, FP-rhodamine activity-based probe, at 5.96 µM, hits give high values
smiles,measurement,setting,value
N#CC1=C(N)Oc2c(sc3ccccc23)C1c1ccco1 (stereo unspecified),activation,[1],-0.13%
same,activation,[2],1.83%
COc1ccc(N=C(C)c2sc3ccccc3c2O)cc1,activation,[3],18.6% (active)
same,activation,[4],0.76%
C=CCN(C(=O)Nc1ccc2oc(C)nc2c1)c1ccccc1,inhibition,[5],-3.81%
CC(=O)N(c1ccc2oc(=O)sc2c1)S(=O)(=O)c1ccc(C)cc1,inhibition,[5],10.9%
O=C(/C=C/c1cccs1)c1cc(Cl)ccc1OC(=O)N1CCOCC1,inhibition,[6],47.8% (active)
same,inhibition,[7],20.3%
same,inhibition,[8],-4.35%
COC(=O)c1ccc(NC(=O)CSc2nncc3ccc(OC)c(OC)c23)cc1,inhibition,[5],0.13%
CCCCNC(=O)Nc1c(C)cc(SC#N)cc1C,inhibition,[5],35.6% (active)
O=c1[nH]n(-c2ccc([N+](=O)[O-])cc2)c(=O)c2ccccc12,inhibition,[5],25.3% (active)
same,inhibition,[9],59.3% (active)
same,inhibition,[10],46% (active)
same,inhibition,[11],43.2% (active)
O=C(NCCCO)c1cc2c([nH]c3ccccc32)c(-c2ccc(F)cc2)n1,inhibition,[5],22.4% (active)
Cc1nc2ccc(NC(=O)C(F)(F)F)cc2o1,inhibition,[5],4.72%
O=C(NCC1CCCO1)c1cc2c([nH]c3ccccc32)c(-c2ccc(F)cc2)n1 (stereo unspecified),inhibition,[5],64.8% (active)
same,inhibition,[12],50.5% (active)
same,inhibition,[13],41.6% (active)
same,inhibition,[14],50.1% (active)
same,inhibition,[15],27.2%
COc1cccc(NC(=O)C2c3cc(OC)c(OC)cc3C(=O)N(C)C2c2cccnc2)c1 (stereo unspecified),inhibition,[5],8.92%
CC(=O)Oc1cccc(N2C(=O)CC(Nc3ccc(N4CCOCC4)cc3)C2=O)c1 (stereo unspecified),inhibition,[5],-1.36%
CC(C)n1cnc2c(NCc3ccccc3)cc(OCC3CCN(C)CC3)cc21,inhibition,[5],-10.7%
CC(C)C(NC(=O)c1ccc(Cl)cc1)C(=O)O (stereo unspecified),inhibition,[5],-6.12%
Cc1nn(C)cc1N1C(=O)c2cccc3c(N)ccc(c23)C1=O,inhibition,[5],36.2% (active)
same,inhibition,[16],24% (active)
same,inhibition,[17],26.6% (active)
same,inhibition,[9],52.9% (active)
same,inhibition,[10],33.9% (active)
same,inhibition,[11],40.4% (active)
CC(C)(C)NC(=O)NC(=O)COC(=O)CCC1CCCCC1,inhibition,[5],2.14%
CCC(C)Cn1c(O)cc2nn(-c3nc4ccccc4s3)c(=O)c-2c1C (stereo unspecified),inhibition,[6],20.9%
same,inhibition,[18],59.6% (active)
same,inhibition,[7],86.8% (active)
same,inhibition,[8],94.8% (active)
same,inhibition,[11],54.4% (active)
COc1cccc2c(C)c(C(=O)O)[nH]c12,inhibition,[6],33% (active)
same,inhibition,[11],34.5% (active)
COc1cc(C(=O)NCc2ccc3c(c2)cc(C)n3C)cc(OC)c1OC,inhibition,[5],1.97%
CCc1ccccc1NC(=S)Nc1cc(OC)c(NC(=O)C(C)C)cc1OC,inhibition,[5],1.96%
same,inhibition,[11],-9.17%
CN1C(=O)c2cccc3c(N)ccc(c23)C1=O,inhibition,[5],17.1% (active)
same,inhibition,[11],31.5% (active)
COc1ccccc1CNC(=O)C1CCN(c2nc3ccccc3o2)CC1,inhibition,[5],5.44%
c1ccc2c(C[n+]3csc4ccccc43)cccc2c1,inhibition,[5],61.3% (active)
CC(C)c1ccc(NC(=S)NNc2ccc(Cl)c(C(=O)O)c2)cc1,inhibition,[6],11.9%
same,inhibition,[11],19.4%
Cc1ccc(C(=O)CSc2nc3ccccc3c(=O)n2N)o1,inhibition,[5],1.81%
Cn1c(Nc2cccc(Cl)c2)nc2ccccc21,inhibition,[5],4.71%
